# This is a sample that favours compounds with a hit; in the whole collection about 1.8% have one here.
# ARNT-TACC3 inh: disruptors of ARNT/TACC3 protein interaction, primary screen, biochemical, AlphaScreen, single concentration; 390,000 tested, 0.66% active; inhibition, % at 9.99 µM; AlphaScreen His-ARNT PAS-B/GST-TACC3 binding, luminescence; TACC3 fragment carries E629A point mutation; AID 623870, 2012; Transforming acidic coiled-coil-containing protein 3 (Homo sapiens), Q9Y6A5;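 active means mean inhibition of replicates at least 50% and at least half of replicates each reaching 50%; inconclusive means half or more replicates reach 50% but mean below 50%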;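 further: 0% = complete ARNT plus TACC3 wells and 100% = ARNT alone without TACC3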
# AI-2 QS mod: Vibrio harveyi AI-2 quorum sensing modulators, primary screen, JMH597 strain, luminescence/OD600 ratio. Vibrio harveyi JMH597 AI-2 luminescence/OD600 ratio, 9 h; active compounds read low; strain lacks LuxN and CqsS sensors; 0 = neutral-control median. activity change, % at 7.5 µM. 300,000 tested, 0.4% active; in the data active means activity change below about -75%, passing the limit was not always enough; inconclusive means no clear call, values can overlap the other calls;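 further: luminescence divided by OD600 gain over 9 h not by final OD600 alone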
# SUMO Mot1 rescue: yeast Mot1-301 growth rescue at high temperature, primary screen, SUMOylation pathway inhibitor project, S. cerevisiae, ATP luminescence, 38.5C; S. cerevisiae Mot1-301 growth rescue; percent above DMSO median, 100 means doubled; growth rescue, % at 18.8 µM; 320,000 tested, 1% active; AID 2716, 2010;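 active means every valid replicate shows activation above 250% relative to neutral control wells; inactive means the rest, any valid replicate at or below 250%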;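 further: OY570 slx delta 5 strain wells were the positive control but not used for scaling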
# A1 inh: caspase 3/7 activation in MEF A1-2A-BIM cells, primary screen, A1 inhibitor project, cell-based, luminescence, HTS | Caspase-Glo 3/7 luminescence, 3 h; percent of clofoctol response, vehicle zero | caspase activation, % (test concentration not listed) | 330,000 tested, 0.066% active;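 active means over half of replicate activation scores above 10%, or exactly half above 10 with the replicate mean above 10; inconclusive means replicate mean below 10 yet half the replicates above 10; inactive means over half of replicates below 10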
# aDG glyco act: activators of alpha-DG glycosylation, primary screen, uHTS, Pro5-aDG cells, AlphaScreen; alpha-DG glycosylation AlphaScreen (IIH6); 0% Pro5, 100% B10-LARGE cell signal; activation, % at 10 µM; 360,000 tested, 0.22% active; AID 624168, 2012;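 active means activation of at least 8% versus controls, or a plate z-score of at least 8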;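 further: Pro5 are CHO cells carrying HIG-tagged alpha-DG that lacks glycosylation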
# * = called active by the depositor; ? = inconclusive; · = not tested or not shown; + = active, no number.
SMILES,ARNT-TACC3 inh,AI-2 QS mod,SUMO Mot1 rescue,A1 inh,aDG glyco act
O=C(Nc1ccccc1)c1cn2ccccc2n1,41,15,-13,-7,0
O=S(=O)(O)c1cc(Cl)cc(N=Nc2ccc(O)cc2O)c1O,63*,·,·,·,0
C/C(=N/NC(N)=S)c1cc2ccc(O)cc2oc1=O,39*,21,-7,-1,0
CN1CCc2c(sc(NC(=O)c3ccc([N+](=O)[O-])o3)c2C(N)=O)C1,-3,-102*,-18,1,0
COc1cccc(CC2(CO)CCCN(Cc3ccc(CN4CCCCC4)s3)C2)c1 (stereo unspecified),·,25,-21,1,1
Cc1cc(C(=O)COC(=O)c2ccc(Cl)c(S(N)(=O)=O)c2)c(C)n1CC1CCCO1 (stereo unspecified),5,21,331*,-1,0
Cc1ccc(-c2ccc(CCC(=O)O)n2CC(=O)O)cc1,-8,14,5,1,0
Cc1ccccc1S(=O)(=O)N1CCCCN2[C@H](CO)[C@@H](c3ccc(C#CCN(C)C)cc3)[C@H]2C1,3,·,·,·,·
Cc1ccnc(NC(=O)c2ccc([N+](=O)[O-])o2)c1,5,-252*,-39,0,2
CCN(CC)CCNC(=O)c1ccc(NC(=O)Cc2ccccc2F)cc1,-4,-19,367,0,0
CC(C)(C)OC(=O)NCCc1nnc(SCc2ccccc2Cl)o1,4,13,-14,0,0
S=c1[nH]nc(-c2cc(-c3ccccc3)n[nH]2)n1/N=C/C=C/c1ccccc1,-9,31,-7,0,0
COc1cc(C(=O)NC(=S)NNC(=O)c2cnccn2)cc(OC)c1OC,65*,-38,-5,0,0
CCC(=O)N1CCN=C1SCc1cc(C)ccc1C,-7,20,386,0,1
CCOC(=O)N1CCN(C(=O)C(=O)Nc2sc3c(c2C(N)=O)CC(C)(C)OC3)CC1,-2,7,-12,1,4
COc1cc(NC(=O)c2ccc(Cl)cc2)c(OC)cc1NC(=O)CN1CCCCC1,·,9,-6,0,0
COc1ccc2c(c1)CCc1c(C(=O)NC3CCCCC3)noc1-2,46*,3,-8,?,0
C[C@H](CO)N1C[C@H](C)[C@@H](CN(C)Cc2ccc(Oc3ccccc3)cc2)Oc2ccc(NC(=O)Nc3cccc4ccccc34)cc2CC1=O,76*,·,·,·,·
CN(C)c1cccc(C(=O)N2CCCC(C(=O)c3cc(F)ccc3F)C2)c1 (stereo unspecified),5,-2,40,0,0
Cc1ccc(NC(=O)c2ccc(NCC3CCCO3)c([N+](=O)[O-])c2)cc1Cl (stereo unspecified),3,10,102,8.2*,0
O=C(CCN1C(=O)S/C(=C\c2ccccc2)C1=O)Nc1ccc(O)cc1C(=O)O,-1,25,-10,-1,0
CCOc1ccc(OCC(=O)NCCS(=O)(=O)N2CCN(c3ccccc3)CC2)cc1,·,·,·,·,0
O=C(CN(c1cccc([N+](=O)[O-])c1)S(=O)(=O)c1ccccc1)N1CCCCC1,-4,11,341*,0,0
COc1ccc(C(=O)O)c(OC)n1,-11,10,313*,0,0
CC(Oc1ccccc1)C(=O)Nc1nc(-c2ccccn2)cs1 (stereo unspecified),68*,·,·,·,1
SMILES,ARNT-TACC3 inh,AI-2 QS mod,SUMO Mot1 rescue,A1 inh,aDG glyco act
CC(=O)Nc1ccc(N=NN2CCOCC2)cc1,2,-88*,-21,-1,0
C/C(=N\NC(=O)c1ccccc1)c1cc2cc([N+](=O)[O-])ccc2oc1=O,77*,·,12,0,0
O=S(=O)(/N=C(/c1ccccc1Cl)N1CCOCC1)c1ccccc1,-11,36,-6,0,0
O=C(Nc1ccccc1N1CCN(C(=O)c2ccccc2)CC1)c1cc2ccccc2o1,0,·,264*,0,0
COc1ccc(C2Nc3ccccc3NC3=C2C(=O)CC(C)(C)C3)cc1O (stereo unspecified),47*,15,4,0,0
O=C(N/N=C/c1ccc([N+](=O)[O-])s1)c1ccccc1Br,6,·,-25,1,5.6*
COc1cccc(C(=O)OCC(=O)c2ccc(S(=O)(=O)N3CCCCC3)cc2)c1OC,0,·,·,·,0
O=C(NCCCN1CCN(c2ccccc2F)CC1)C1CCN(S(=O)(=O)c2cccs2)CC1,-3,12,-12,0,0
COc1cc2cccc(OC)c(=O)c2c(OC)c1OC,-18,30,757*,-1,4
CCN(C(C)=O)c1cnc(C=NNC(N)=S)c2ccccc12,86*,·,·,·,1
Cc1ccc([N+](=O)[O-])cc1N/C=C1\CCCCC1=O,1,10,+,0,1
Cc1ccc(S(=O)(=O)c2nnn(-c3cccc(F)c3)c2N)cc1,-2,-97*,-12,-1,0
COc1cnc(-c2ccccn2)nc1N(C)C,74*,21,-7,0,2
Oc1ccc(CNc2ccccc2F)c2cccnc12,49*,12,11,-1,0
O=C(O)c1ccccc1C(=O)Nc1ccc(Oc2ccccc2)cc1,·,6,13,1,0
CCCc1nc2ccccc2c(=O)n1/N=C/c1ccccc1O,57*,2,-6,-1,0
CC1(C)CC1C(=O)Nc1ccc([N+](=O)[O-])cc1Br (stereo unspecified),-9,13,8,0,0
Cc1cccc(/C=N/NC(=O)c2ccc(NC(=O)c3ccccc3C)cc2)n1,11,52,-15,0,0
COc1ccc(C(=O)NNC(=O)C(=O)NCc2ccccc2)cc1,8,17,-10,1,0
COc1ccc(-c2cc(=O)n(-c3nc4ccccc4[nH]3)[nH]2)cc1,47*,28,-8,-8,0
Clc1ccccc1Cn1nnc(-c2ccccc2)n1,-6,-7,15,0,0
O=C(CSc1nc(-c2ccccc2)cc(=O)[nH]1)Nc1ccc(F)c(F)c1,6,-6,18,1,0
O=C(COC(=O)c1cc(S(=O)(=O)N2CCOCC2)ccc1O)Nc1cc(S(=O)(=O)N2CCCC2)ccc1Cl,-8,19,352*,-1,0
C(=N\c1nccs1)/c1c[nH]c2ccccc12,40*,2,236,0,0
O=C(Nc1nnc(-c2ccco2)o1)c1cccc(N2C(=O)CCC2=O)c1,49*,25,-7,2,0
O=C(CCn1cnc2ccccc21)N/N=C/C=C/c1ccccc1,9,11,-9,1,0
N#Cc1c(NC(=O)C2CC(c3c(F)cccc3Cl)=NO2)sc2c1CCC2 (stereo unspecified),1,36,6,1,0
CCOc1cc(/C=N/Nc2nn3cnnc3c3ccccc23)ccc1O,57*,36,-9,-6,0

# Screening results as filed in PubChem.
